Only some compounds are listed: those with a hit (about 4.7% of all), similar ones and a draw of the others.
TRHR enhancer: allosteric enhancers of human TRH receptor. P34981. TRHR cells, fluo-8 calcium fluorescence, EC20 TRH enhancement. enhancement, % at 2 µM. 360,000 compounds, 0.66% hits. AID 493056; in the data active = enhancement above about 30%; also: 0% is about no effect
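Enhancer read-out: after compound pinning and an initial kinetic agonist-mode read, an EC20 of TRH (10 nM final) was injected and fluo-8 calcium signal (Ex 480/Em 530) followed at 1 s/cycle for 100 cycles in TRHR-expressing cells.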
D1 potentiator: enhances dopamine response at the human D1 receptor; P21728; HEK293 TREx D1 cells, calcium flux, dopamine EC20 potentiation; potentiation, % at 10 µM; 360,000 compounds, 0.036% hits; in the data active = potentiation above about 30%; also: 0% is about no effect
Target sequence (P21728 whole entry, looked up): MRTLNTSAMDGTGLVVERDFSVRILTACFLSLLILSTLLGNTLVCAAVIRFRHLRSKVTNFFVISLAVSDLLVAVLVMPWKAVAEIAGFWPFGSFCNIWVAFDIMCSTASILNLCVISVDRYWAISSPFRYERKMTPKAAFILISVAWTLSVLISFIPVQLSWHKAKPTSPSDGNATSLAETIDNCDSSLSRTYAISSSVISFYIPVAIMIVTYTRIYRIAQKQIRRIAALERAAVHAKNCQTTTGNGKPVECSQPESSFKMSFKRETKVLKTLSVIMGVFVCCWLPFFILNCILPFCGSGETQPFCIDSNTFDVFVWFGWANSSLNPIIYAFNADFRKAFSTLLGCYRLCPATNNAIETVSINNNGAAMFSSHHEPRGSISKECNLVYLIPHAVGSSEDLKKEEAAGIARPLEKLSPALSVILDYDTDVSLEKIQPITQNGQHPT
D1 ag: human D1 receptor agonism | P21728 | HEK293 T-REx D1 cells, calcium flux, agonist mode | activation, % at 2 µM | 360,000 compounds, 1% hits | AID 504660; also: 0% is about no effect
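Agonism was scored from calcium flux recorded over 180 s (1 read/s) after pintool compound addition, following a 10-cycle baseline. Cells were inducible force-coupled HEK293 TREx D1, plated overnight at 30 C and loaded with no-wash calcium dye.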
TRHR ag: agonists of human TRH receptor. P34981. TRHR cells, calcium flux fluo-8, FDSS agonist mode. activation, % at 2 µM. 360,000 compounds, 0.18% hits. AID 493084; also: 0% is about no effect
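TRHR-expressing cells, plated overnight in medium with 10% serum, were loaded with fluo-8 calcium dye at room temperature. After a 10 s baseline, library compound was pin-added and calcium release was recorded kinetically (ex 480/em 530) as agonist response.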
D1 antag: antagonists of human D1 dopamine receptor. activity change, negative = inhibition, % at 10 µM. 360,000 compounds, 3.2% hits. P21728. HEK293 TREx D1 cells, calcium flux, dopamine EC80; hits give low values; in the data active = activity change below about -30%; also: % is scaled to controls: 0 for no effect and ±100 for the full control effect
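HEK293 T-REx cells expressing inducible, force-coupled D1 receptor; no-wash Ca dye, 30–90 min RT. Cmpd → 180 s read at 1 Hz → EC80 DA → 180 s read.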
* marks the source's active call; other numbers are inactive results; · = not tested or not shown; ! = repeats disagree. Rule as the data show it, unless noted: active = activation above about 30%; inactive = the rest.

SMILES | TRHR enhancer | D1 potentiator | D1 ag | TRHR ag | D1 antag
COc1ccccc1N1CCN(C(=O)c2ccc3c(=O)n(Cc4ccc5c(c4)OCO5)c(=O)[nH]c3c2)CC1 | 4.7 | -6.7 | 3.9 | 0.2 | -3.3
Cc1cccc(C(=O)NC2CC3CCCC(C2)N3Cc2ccccc2)c1 (stereo not given) | 3.4 | -12.1 | 0.5 | 0.0 | -30.5*
CCCCCc1cc(=O)oc2c(C(CCN3CCN(c4ccccc4)CC3)c3ccc4c(c3)OCO4)c(OC)cc(OC)c12 (stereo not given) | 23.3 | -6.0 | 2.0 | 0.5 | -31.5*
COC(=O)C1=C(CS(=O)(=O)c2cc(Cl)ccc2OC)NC(=O)NC1c1ccccc1 (stereo not given) | -1.9 | -1.6 | -0.8 | -0.1 | 6.3
O=C(N/N=C\c1cc2c(cc1Cl)OCO2)c1cccs1 | 5.1 | -0.3 | 0.4 | 1.9 | 10.3
O=C(COc1cccc2c1CCN(Cc1ccccc1F)C2=O)N1CCCCC1 | -2.7 | 0.9 | 3.0 | -0.2 | -10.5
Cc1ccc(-n2c(=O)c3c(c4cc(C)ccc4n3C)n(CC(=O)c3ccc(Cl)cc3)c2=O)cc1 | 8.0 | -0.9 | 2.3 | -1.5 | -24.6
COc1ccc(CN(C(=O)CN2C(=O)c3ccccc3S2(=O)=O)C(C(=O)NCC2CCCO2)c2ccco2)cc1 (stereo not given) | -5.3 | -7.7 | -0.4 | -0.4 | 9.6
C=CCNc1ncnc2c1[nH]c1ccc(Cl)cc12 | 1.3 | -1.9 | 35.5* | 8.0 | ·
COc1ccc(NC2=C(c3ccc(C(F)(F)F)cc3)C(=O)c3ccccc32)cc1 | 0.4 | 1.1 | 2.0 | 0.7 | 0.6
COc1ccc(C(OCC(O)CNCCc2ccccc2)c2ccc(OC)cc2)cc1 (stereo not given) | 8.9 | -10.2 | 96.3* | 5.3 | -30.3*
CC(C)(C)NC(=O)NC(=O)CSc1ncccn1 | -5.7 | -8.2 | 3.7 | 0.7 | -35.2*
Cc1onc(-c2ccccc2)c1C(=O)N1CCN(C(=O)c2ccco2)CC1 | 30.1* | 3.0 | 1.0 | -0.1 | -16.4
CC(/C=N/NC(=O)Cc1cc(=O)[nH][nH]1)=C\c1ccccc1 | -9.2 | -9.3 | 57.1* | 0.1 | 1.3
Nc1nnc(SCC(=O)Nc2ccc(N3CCOCC3)c(Cl)c2)s1 | 12.6 | -1.1 | 8.7 | -2.2 | -36.6*
COc1cc(C=O)ccc1OCCOc1ccccc1[N+](=O)[O-] | 13.9 | -4.0 | 5.5 | 1.1 | -37.3*
COc1ccc(NC(=O)CSc2nnc(Cc3cccn3C)n2-c2ccc(F)cc2)cc1OC | 0.0 | -4.4 | 0.0 | -0.7 | -45.0*
O=C(NNS(=O)(=O)c1ccc([N+](=O)[O-])cc1)C(=O)Nc1cccc(C(=O)O)c1 | -3.5 | -7.4 | 2.0 | 0.3 | 13.8
Cc1ccc(C(=O)CC2(O)C(=O)N(Cc3ccccc3)c3ccccc32)c(C)c1 (stereo not given) | 0.1 | 11.6 | 57.6* | 0.1 | -14.8
O=C(Nc1ccncc1)Nc1ccc(F)c(Cl)c1 | 36.4* | -6.5 | 22.8 | 1.8 | -13.3
COc1cc(NC(=O)c2ccc(-n3cnc4cccnc43)cc2)cc(OC)c1 | -0.8 | 1.2 | 0.4 | 0.3 | -3.2
Cc1ccc(-c2nc(CS(=O)(=O)CC(=O)N3CCN(c4cccc(C)c4C)CC3)c(C)o2)cc1 | 22.1 | -0.1 | -1.2 | -0.2 | 4.6
Cc1ccc(S(=O)(=O)N(Cc2ccccc2)Cc2ccco2)cc1 | -1.4 | -9.3 | 10.7 | 3.2 | -30.7*
CC(=O)c1cc(C#N)c(N2CCN(c3ccccc3)CC2)nc1C | -1.9 | -9.6 | 3.6 | 0.5 | -43.1*
CCOc1ccccc1OCCN1CCC(Cc2ccccc2)CC1 | -1.2 | -15.8 | 27.6 | -0.6 | -22.3
SMILES | TRHR enhancer | D1 potentiator | D1 ag | TRHR ag | D1 antag
COC(=O)C1(C)NC(c2ccc(OC)cc2)C2C(=O)N(c3ccccc3)C(=O)C21 (stereo not given) | 5.1 | -0.3 | 0.8 | 0.1 | -29.8
O=c1[nH]c2ccccc2nc1/C=C/c1ccc(O)cc1 | 8.8 | -4.8 | 45.0* | 22.5 | 0.8
CCc1ccc(Sc2cc(C(=O)NCc3cccc(OC)c3)c3ccccc3n2)cc1 | -1.2 | -2.5 | 13.5 | 3.3 | -31.9*
COc1ccc(CNC(=O)C2CCCCN2S(=O)(=O)c2ccc(F)cc2)cc1 (stereo not given) | 16.4 | 3.5 | 1.8 | -0.3 | 14.6
O=C(NC1=NCCS1)c1cc(-c2ccc(F)cc2)nc2ccccc12 | 10.2 | -4.2 | -1.3 | 1.5 | -36.7*
CCCOc1ccc(CCc2n[nH]c(=S)n2Cc2ccccc2)cc1 | -2.8 | -2.8 | 3.7 | -0.2 | -43.3*
CC(C)/C=C1\CC/C(=C\c2ccc(N(C)C)cc2)C1=O | 17.5 | 2.5 | 243.0* | 94.3* | -30.9*
Cc1ccc(C)c(NC(=O)COC(=O)c2cccc(S(=O)(=O)N3CCCCC3)c2)c1 | -9.7 | 14.6 | 2.3 | 0.0 | -11.5
CCc1ccc(S(=O)(=O)Nc2ccccn2)cc1 | 1.4 | -2.8 | 3.6 | -0.4 | -11.6
CCCn1ncc(OC)c(Cl)c1=O | 1.0 | -2.1 | -0.8 | 0.2 | -59.4*
CN(C)C(/C=C/Nc1ccccc1F)=C(C#N)C#N | 14.0 | -2.4 | 2.2 | 0.0 | -33.9*
Cc1cccc(OCc2nnc(SCC(=O)NCC3CCCO3)n2C)c1 (stereo not given) | 37.0* | -1.9 | -1.9 | -0.4 | 6.9
Cc1ccc(S(=O)(=O)Nc2cccnc2)cc1 | -3.7 | -6.8 | 2.4 | 2.9 | 1.2
CCOC(=O)Cc1csc(NC(=S)NC(=O)c2ccccc2Br)n1 | 4.8 | -4.0 | 60.7* | 13.4 | -27.3
CCOc1ccccc1NC(=O)CSc1ccc2nnc(CCNS(=O)(=O)c3ccccc3)n2n1 | -9.1 | -3.6 | 5.9 | 0.3 | -4.3
CN(C)CCNC(=O)C1CCN(Cc2cc3ccccc3n2Cc2ccccc2)CC1 | -4.7 | -3.9 | 39.0* | 2.2 | -19.4
COCCNC(=O)CCCC(=O)NCCOC | 1.0 | -4.1 | 4.8 | 0.2 | 16.7
Cn1cnnc1SCC(=O)Nc1ccccc1 | 5.6 | -0.7 | 2.1 | 1.2 | 3.6
Cc1cc(NC(=O)CCC(=O)N(CCC(C)C)C(C(=O)NCC2CCCO2)c2ccccc2C)no1 (stereo not given) | -4.2 | -1.8 | 0.8 | -0.5 | 4.5
NC(=O)NC(=O)CN1C(=O)NC2(CCOc3ccccc32)C1=O (stereo not given) | -4.2 | -8.4 | 5.7 | -0.1 | 7.3
Fc1ccc(-c2cc(C(F)(F)F)nc(NCc3ccccc3)n2)cc1 | -3.3 | 1.3 | 36.1* | -0.6 | -3.2
CC(Oc1cccc(F)c1)C(=O)Nc1ccc(N2CCOCC2)cc1 (stereo not given) | 9.0 | · | 19.1 | 0.8 | -3.4
CCn1cc(C(=O)NCCCOC(C)C)c(=O)c2cc(S(=O)(=O)N3CCC(C)CC3)ccc21 | -2.4 | -4.4 | 0.0 | -0.1 | -2.1

Screens: PubChem BioAssay, National Center for Advancing Translational Sciences (NCATS)
